# Measured values as given in the supplement of paper PMC9337992.
# ± gives the standard deviation of the averaged measurements.
# System: MDAMB231
# Experiment: cell proliferation (confluence) relative to DMSO control; higher = less growth inhibition
# Settings: 5 uM; 6 d
# Protocol: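 Epigenetic chemical probe screen: 15 TNBC cell lines, 500 cells per well in 384-well plates, treated with 5 uM of each of 36 SGC probes for 6 d. Confluency was imaged by IncuCyte ZOOM and normalised to DMSO control wells. Four replicate wells per compound.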
row,Compound,cell proliferation [%]
1,COc1cc(C(=O)N2CC[C@@H](O)[C@@H](N)C2)cc2nc(-c3cc4ccccc4n3CC3CC3)n(C)c12,88.8 ± 9.1
2,O=C(O)CNC(=O)c1c(O)c2ccccc2n(Cc2ccccc2)c1=O,97.33 ± 0.35
3,c1ccc([C@@H]2C[C@H]2NC2CCNCC2)cc1,98.48 ± 0.8
